# Bioassay records (PubChem BioAssay)
# ELG1 genotoxic: qHTS screen for small molecules that induce genotoxicity in human embryonic kidney (HEK293T) cells expressing luciferase-tagged ELG1 | HEK293T ELG1-luciferase reporter, luminescence, 16 h | Potency, µM (titrated, usually from 46 µM), inactives show top-dose activity change, positive = activation, usual class: activators | 1.3% of 330,000 active | AID 504466, 2011; further: % of control where 0% means no effect; nearly all actives have a fitted effect of over 60% in size
#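 Genotoxic stress is detected as increased luminescence from luciferase-tagged ELG1 in HEK293T cells, measured with ONE-Glo after a 16 hr treatment at 37 °C.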
# ELG1 repair inh: qHTS screen for small molecules that inhibit ELG1-dependent DNA repair in human embryonic kidney (HEK293T) cells expressing luciferase-tagged ELG1; HEK293T ELG1-luciferase reporter, luminescence, 16 h; DNA damage induced by 5-fluorouridine; Potency, µM (highest dose often 46.1 µM), without a hit: at the top dose activity change, negative = inhibition, usual class: inhibitors; 2.3% of 330,000 active; further: on the % scale 0 is the no-effect control and ±100 the full control effect; nearly all actives have a fitted effect of over 55% in size
#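 In this reporter screen, reduction of luminescence relative to DMSO vehicle indicated activity. Compounds and 5-fluorouridine were added together to 2,000 cells per well, incubated for 16 hr at 37 °C, then developed with ONE-Glo.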
# NPC1 prom act: qHTS Assay for NPC1 Promoter Activators | Huh7 NPC1 promoter luciferase reporter, 24 h | Potency, µM (doses to about 9.22 µM), for inactives: at the top dose activation, hits mostly activators | 2.4% of 320,000 active | AID 485313, 2010; further: % of control where 0% means no effect; nearly all actives have a fitted effect of over 60% in size
#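 Luminescence from an NPC1 promoter-driven luciferase reporter in stably transfected Huh7 cells was measured after 24 h compound treatment at 37 °C, followed by 10 min ambient incubation with luciferase detection reagent.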
# Rab9 prom act: qHTS Assay for Rab9 Promoter Activators. AID 485297, 2010. Potency, µM (top dose mostly 9.22 µM), for the others: at the top dose activation, negative = inhibition, usual class: activators. Huh7 Rab9 promoter-luciferase reporter, luminescence, 24 h. 2.8% of 320,000 active; further: % of control where 0% means no effect; nearly all actives have a fitted effect of over 60% in size
#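 Luciferase signal after 10 min detection reagent at ambient indicates Rab9 promoter upregulation; stably transfected Huh7 cells were treated 24 h with compound in DMSO at 37 °C, 5% CO2.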
# SMN2 splice enh: qHTS Assay for Enhancers of SMN2 Splice Variant Expression. HEK293 SMN2-luciferase splicing reporter, luminescence, 30-36 h. Potency, µM (series often up to 46.1 µM), for the others: top-dose activity change, positive = activation, usual class: activators. 2.8% of 210,000 active. AID 1458, 2008; further: % of control where 0% means no effect; nearly all actives have a fitted effect of over 55% in size
#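 HEK293 cells carry an SMN2 […]–luciferase reporter in which exon 7 inclusion puts luciferase in frame. Cells were plated 10-12 h before compound addition, then incubated 30-36 h at 37C. ONE-Glo luminescence was read; sodium butyrate at 4.5 mM final served as control.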
# FLuc counter: qHTS profiling assay for firefly luciferase inhibitor/activator using purifed enzyme and Km concentrations of substrates (counterscreen for miR-21 project) | Luciferin 4-monooxygenase (Photinus pyralis), P08659 | purified FLuc, Km substrates, luminescence inhibition | Potency, µM (doses to about 57.5 µM), for the others: at the highest dose activity change, negative = inhibition, actives largely listed as inhibitors | 6.9% of 360,000 active | AID 588342, 2011;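 further: plate controls were vehicle for no effect and reference inhibitor for full effect; nearly all actives have a fitted effect of over 55% in size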
# Target sequence (P08659 whole entry, looked up): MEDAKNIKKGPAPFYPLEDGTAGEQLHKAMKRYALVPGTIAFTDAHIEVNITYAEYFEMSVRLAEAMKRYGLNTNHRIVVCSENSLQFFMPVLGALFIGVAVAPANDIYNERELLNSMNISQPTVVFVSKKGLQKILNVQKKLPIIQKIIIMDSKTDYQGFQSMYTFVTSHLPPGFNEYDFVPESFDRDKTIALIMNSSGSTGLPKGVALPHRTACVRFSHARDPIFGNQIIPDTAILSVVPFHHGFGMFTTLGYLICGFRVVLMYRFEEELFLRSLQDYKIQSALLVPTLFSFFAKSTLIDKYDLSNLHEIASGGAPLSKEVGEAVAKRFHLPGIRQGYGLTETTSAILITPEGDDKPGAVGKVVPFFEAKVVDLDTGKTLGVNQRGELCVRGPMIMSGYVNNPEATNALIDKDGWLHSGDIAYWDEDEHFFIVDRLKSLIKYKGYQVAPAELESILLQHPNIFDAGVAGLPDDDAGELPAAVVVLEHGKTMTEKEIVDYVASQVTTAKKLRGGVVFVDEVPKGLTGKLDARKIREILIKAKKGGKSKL
#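 Biochemical qHTS of compounds, final roughly 60 µM downward over six points, against 10 nM purified firefly luciferase using Km concentrations of substrates (10 uM D-luciferin, 10 uM ATP) in Tris acetate pH 7.5 buffer; luminescence output.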
# * = called active by the depositor; ? = inconclusive; / = no result shown; ! = not active in a repeat. An excerpt weighted towards active compounds, which were near 9.2% of everything screened. The call rests on the fitted dose curve; in most records, active means well fitted curve in the direction sought with a large enough effect; inconclusive means small, poorly fitted or top-dose-only effect, or another doubt; inactive means no such curve, though single readings can be large; an effect the other way counts as inactive or inconclusive. Potency means the concentration at half of the fitted maximal effect.
SMILES,ELG1 genotoxic,ELG1 repair inh,NPC1 prom act,Rab9 prom act,SMN2 splice enh,FLuc counter
COc1cccc(Nc2ncnc3sc(C)cc23)c1,?,?,26%,?,/,17µM*
Cc1ccc(OCC(=O)N2CCCCC2)c(Br)c1,15%,?,?,?,20µM*,?
O=C(NCC1COc2ccccc2O1)c1ccc(F)c(S(=O)(=O)N2CCOCC2)c1 (stereo not given),-1%,-26%,2%,-2%,/,4%
Fc1ccccc1-n1ncc2c1ncn1nc(-c3ccccc3Cl)nc21,/,/,/,/,5%,0.95µM*
CN(C)c1ccc(/C=C2\CCCc3c2nc2ccccc2c3C(=O)O)cc1,12µM*,?,2.5µM*,0.89µM*,/,4.3µM*
CSc1ccc(S(=O)(=O)Nc2ccc3c(c2)NC(=O)CC3)cc1,-7%,8.2µM*,-8%,-8%,-58%,-4%
Cc1cc(/C(N)=N/OC(=O)c2ccc(Cl)cc2)no1,12µM*,?,3.5µM*,3.2µM*,/,1.5µM*
COc1ccc(-n2nc(C(=O)NCC(=O)NC3CCCCCC3)c3ccccc3c2=O)cc1OC,-10%,18µM*,-3%,8%,/,?
COc1ccc2oc(C(=O)OCC(=O)NC3CCCCC3)c(C)c2c1,?,14%,10%,-5%,/,?
COc1ccc(-c2cc(OC(=O)c3ccccc3Cl)c3c(C)oc(C)c3c(=O)c2)cc1OC,/,/,/,/,5%,-8%
CC(C)N1CCN(C(=O)C2CCC(=O)N(CCc3cccc(F)c3)C2)CC1 (stereo not given),2%,?,1%,0%,/,-2%
CC(C)(C)SCCNC(=O)Nc1ccccc1,10%,?,18%,3%,?,?
COc1ccc(CNC(=O)CN(Cc2ccccc2)C(=O)CCC(=O)Nc2nccs2)cc1,-4%,-18%,0%,6%,/,0%
CCOc1ccc(S(=O)(=O)Nc2ccc(OC)c(Cl)c2)c2cccnc12,/,/,/,/,-27%,-18%
Cc1ccc(C(C)C)c(OCCCn2c(=O)oc3ccccc32)c1,/,/,/,/,-1%,-11%
S=C(c1ccc(-c2ccc(Cl)c(Cl)c2)o1)N1CCOCC1,6.5µM*,?,2.2µM*,1.8µM*,11µM*,2.7µM*
N/C(=N\OC(=O)C12CC3CC(CC(C3)C1)C2)c1ccccc1,11%,16%,16%,1%,1%,4.8µM*
COC(=O)c1ccccc1NC(=O)c1cnc(Nc2ccc(OC)cc2)c2ccccc12,/,/,/,/,5%,28%
Cc1ccc(C(=O)Nc2ccc3c(c2)CCC3)cc1,0.18µM*,?,?,0.32µM*,1.4µM*,0.38µM*
O=C(/C=C\c1ccccc1)NC1CC(=O)N(c2ccccc2)C1 (stereo not given),/,/,/,/,/,1%
COc1ccc(/C=C/c2nc3ccccc3n2Cc2ccccc2OC)cc1,?,?,3.2µM*,?,7.9µM*,0.85µM*
COc1cc(/C=N/NC(=O)c2cccc([N+](=O)[O-])c2)ccc1OC(=O)c1ccco1,3%,4%,-2%,3%,/,?
COc1cc(NC(=O)Cn2c(=O)n(-c3ccccc3)c(=O)c3c4c(sc32)CCCC4)cc(OC)c1,/,/,/,/,6%,-1%
Cc1cccc(CSc2nc3cccnc3n2Cc2ccc(C(=O)NCc3ccco3)cc2)c1,/,/,/,/,/,19µM*
CCOC(=O)C1(Nc2nccs2)Sc2ccccc2NC1=O (stereo not given),0%,7.3µM*,-25%,-14%,-2%,?
SMILES,ELG1 genotoxic,ELG1 repair inh,NPC1 prom act,Rab9 prom act,SMN2 splice enh,FLuc counter
CCOC(=O)c1sc(NC(=O)C(OC(C)=O)c2ccccc2)nc1C (stereo not given),10%,?,-3%,5%,35µM*,0%
Cc1cccc(NC(=O)COc2ccc(Br)cc2/C=N/O)c1,?,?,4µM*,4µM*,18µM*,5.4µM*
O=C(Nc1ccc(C(F)(F)F)cc1)c1ccc2ncsc2c1,?,?,3.5µM*,3.5µM*,/,13µM*
O=C1C(Cl)=C(Nc2ccc(O)cc2)C(=O)c2ccccc21,-9%,?,-36%,-46%,/,?
COc1cc(OC)cc(-c2c(-c3cccs3)c3cc(-c4cnc(OC)nc4)ccc3n2C)c1,1%,?,-1%,-2%,/,1%
Cc1ccc(N(C)C(=O)CCS(=O)(=O)c2cc3c(cc2Cl)NC(=O)CO3)cc1,1%,13%,1%,2%,/,1.7µM*!
CCOCCCNc1ncnc2c1[nH]c1ccccc12,-1%,15µM*,1%,-9%,-60%,?
O=C(NCc1cn2ccccc2n1)c1ccc2c(c1)OCO2,1%,1%,-3%,2%,-7%,-1%
O=C(Nc1nc(-c2cc(F)ccc2F)cs1)C1=NN(c2ccccc2)C(=O)CC1,-4%,?,-2%,2%,-15%,?
Cn1nc(/C=C/c2ccccc2)ccc1=O,?,?,16%,3.2µM*,13µM*,?
c1ccc(-c2ccc(-n3ccnc3)cc2)cc1,?,?,25%,12%,/,24µM*
Cc1c(S(=O)(=O)Nc2cccc3ccccc23)c(=O)n(C)c(=O)n1C,1%,11%,-1%,-4%,/,-1%
O=C(N/N=C/c1ccc(O)cc1)c1csc2ccccc12,1%,?,19%,1%,4%,15µM*
C/C(=N\Nc1cc(C)nc(-c2ccccc2O)n1)c1ccccc1O,-14%,?,0%,-2%,/,15µM*
COc1ccc(Nc2oc(COc3cccc(C)c3)nc2C#N)cc1,16µM*,?,?,?,19%,5.4µM*
O=C(N/N=C/c1cn(-c2cccs2)nc1-c1ccccc1)c1ccccc1Br,3%,?,7%,8%,?,6.7µM*
Cc1ccc(C2Nc3cc(C)c(C)cc3-n3c(-c4ccccc4)c4c(=O)n(C)c(=O)n(C)c4c32)o1 (stereo not given),/,/,/,/,/,-11%
CCc1c(C)sc(NC(=O)c2ccoc2C)c1C(N)=O,8%,27%,20%,20%,/,11µM*
Cc1cc(C)nc(CCNC(=O)c2cc(COc3c(C)cccc3C)on2)n1,13%,1%,3%,18%,/,?
Cc1cc(C)n2cc(CSc3nc4cc(Cl)ccc4o3)nc2n1,2%,0%,1%,1%,-16%,-1%
CC(=O)N1CCN(C(=O)COC(=O)/C=C/c2ccc(C(F)(F)F)cc2)CC1,1%,6%,/,/,/,/
